# High-throughput results from PubChem.
# NPC1 promoter act = activators of NPC1 promoter | Huh7 NPC1 promoter luciferase reporter, 24 h | Potency, µM (doses to about 9.22 µM), without a hit: top-dose activation, hits mostly activators | 2.4% of 320,000 active; note: % of control where 0% means no effect; nearly all actives have a fitted effect of over 60% in size
#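 Stably transfected Huh7 (NPC1 promoter→luciferase), 1500 cells/well in Opti-MEM + 10% FBS, 2 h settle, then compound 24 h at 37 °C. Luminescence after 10 min with Amplite reagent.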
# KinaseGlo FLuc = blocks Kinase-Glo luciferase, a counter-screen artifact. Q27757. Kinase-Glo luciferase, ATP luminescence, 8 min. Potency, µM (doses to about 38.3 µM), for inactives: at the top dose activity change, negative = inhibition, usual class: inhibitors. 0.28% of 200,000 active. AID 1379; note: % is set by controls: 0 for no effect and ±100 for the full control effect; nearly all actives have a fitted effect of over 60% in size
#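 Light output from Kinase-Glo luciferase with luciferin and 10 uM ATP in 50 mM imidazole pH 7.2, KCl, MgCl2, Tween 20, BSA; compound pin-delivered, 8-min ambient incubation, then luminescence read.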
# Rab9 promoter act = activators of Rab9 promoter; Huh7 Rab9 promoter-luciferase reporter, luminescence, 24 h; Potency, µM (series often up to 9.22 µM), without a hit: at the highest dose activation, negative = inhibition, usual class: activators; 2.8% of 320,000 active; AID 485297; note: % of control where 0% means no effect; nearly all actives have a fitted effect of over 60% in size
#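 Huh7 cells stably carrying Rab9 promoter–luciferase reporter, plated 1500 cells/well, compound added after 2 h and incubated 24 h at 37 °C; luciferase luminescence then read after 10 min with detection reagent.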
# ELG1 genotoxic = genotoxicity induction in ELG1-luciferase HEK293T cells; HEK293T ELG1-luciferase reporter, luminescence, 16 h; Potency, µM (top dose mostly 46 µM), for the others: top-dose activity change, positive = activation, most hits filed as activators; 1.3% of 330,000 active; note: % of control where 0% means no effect; nearly all actives have a fitted effect of over 60% in size
#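 16 hr compound incubation (37 °C, 5% CO2) of HEK293T cells carrying luciferase-tagged ELG1; luciferase then measured by ONE-Glo luminescence after 30 min at RT.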
# SMN2 splice enh = enhancers of SMN2 splice variant expression. HEK293 SMN2-luciferase splicing reporter, luminescence, 30-36 h. Potency, µM (series often up to 46.1 µM), for inactives: top-dose activity change, positive = activation, hits mostly activators. 2.8% of 210,000 active; note: % of control where 0% means no effect; nearly all actives have a fitted effect of over 55% in size
#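 qHTS luciferase splicing reporter: luminescence rises when SMN2 exon 7 is included in transfected HEK293 cells. Compound exposure lasted 30-36 h at 37C, with 4.5 mM final sodium butyrate as control, followed by a ONE-Glo read.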
# FLuc counter = counter-screen for miR-21 project: firefly luciferase inhibitors or activators; P08659; purified FLuc, Km substrates, luminescence inhibition; Potency, µM (doses to about 57.5 µM), inactives show at the top dose activity change, negative = inhibition, most hits filed as inhibitors; 6.9% of 360,000 active;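 note: plate controls were vehicle for no effect and reference inhibitor for full effect; nearly all actives have a fitted effect of over 55% in size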
# Target sequence (P08659 whole entry, looked up): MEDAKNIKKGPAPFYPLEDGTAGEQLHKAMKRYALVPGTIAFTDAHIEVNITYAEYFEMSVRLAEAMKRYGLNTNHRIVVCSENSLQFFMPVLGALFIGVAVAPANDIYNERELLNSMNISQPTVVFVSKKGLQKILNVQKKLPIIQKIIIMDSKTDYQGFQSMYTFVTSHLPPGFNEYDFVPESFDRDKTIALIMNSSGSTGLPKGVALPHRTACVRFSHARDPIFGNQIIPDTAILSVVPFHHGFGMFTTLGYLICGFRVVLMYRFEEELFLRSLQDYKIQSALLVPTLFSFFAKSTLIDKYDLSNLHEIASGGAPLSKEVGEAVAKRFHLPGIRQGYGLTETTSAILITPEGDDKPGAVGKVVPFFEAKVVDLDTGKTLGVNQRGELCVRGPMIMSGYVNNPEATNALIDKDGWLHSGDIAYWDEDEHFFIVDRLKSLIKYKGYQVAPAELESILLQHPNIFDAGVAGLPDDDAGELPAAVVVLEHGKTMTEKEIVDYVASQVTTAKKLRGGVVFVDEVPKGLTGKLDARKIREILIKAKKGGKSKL
#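 Purified P. pyralis luciferase (10nM final) with 10uM D-luciferin and 10uM ATP (Km levels) in 50mM Tris acetate pH 7.5, 10mM Mg acetate, 0.01% Tween-20, 0.05% BSA; qHTS 6-point titration, ~60 µM downward; luminescence read.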
# Active calls of the source: *; ? = inconclusive; · = no result shown; [ ] = another dose, or the depositor's remark. An excerpt weighted towards active compounds, which were near 7.4% of everything screened. Calls come from the whole dose curve; as a rule, active = well fitted curve in the direction sought with a large enough effect; inconclusive = small, poorly fitted or top-dose-only effect, or another doubt; inactive = no such curve, though single readings can be large; an effect the other way counts as inactive or inconclusive. Potency is the fitted concentration of half-maximal effect.
SMILES,NPC1 promoter act,KinaseGlo FLuc,Rab9 promoter act,ELG1 genotoxic,SMN2 splice enh,FLuc counter
Cc1nc(NC2CCCCC2)c2nc(-c3ccccc3)n(CC3CCN(C)CC3)c2n1,·,1%,·,·,0%,·
Nc1nc(N2CCN(C(=O)c3ccco3)CC2)nc2ccc(Br)cc12,2µM*,-2%,1.1µM*,?,7.9µM*,9.5µM*
Nc1nc(Nc2ccccc2)nc(C(F)(F)F)n1,0%,·,21%,11%,·,-28%
CCN1CCc2nc(NC(=O)c3ccccc3)sc2C1,·,-6%,·,·,10%,7.6µM*
NC(=O)c1c(NC(=O)c2noc3c2CCCC3)sc2c1CCCC2,·,·,·,·,14µM*,?
O=C(NC(=S)Nc1ccc(Cl)cc1)c1ccccc1,?,·,?,22%,·,11µM*
CC(=O)c1cccc(OC(=O)c2ccc3c(=O)n4c(nc3c2)CCC4)c1,2%,·,0%,-2%,·,-18%
COc1ccc2c(c1)oc(=O)c1ccccc12,-4%,1%,6%,16%,1%,?
COc1ccc([N+](=O)[O-])cc1NC(=O)c1csc(C)c1,16%,·,0%,-2%,·,2.7µM*
CC1(C)C(=O)CC[C@@]2(C)[C@H]1CC[C@@]1(C)CC3=C(CC[C@@H]12)[C@@]1(C)CCC(=O)C(C)(C)[C@@H]1CC3,-5%,·,-5%,?,·,-1%
Cc1cc(NC(=O)CCN2C(=O)/C(=C/c3ccccc3Cl)SC2=S)no1,-2%,1%,-2%,8%,-7%,4%
OCC1CCCN(C(=S)Nc2ccc(Nc3ccccc3)cc2)C1 (configuration not stated),?,-1%,2µM*,?,?,9.5µM*
Cc1cc(=O)n2[nH]c(C)cc2n1,-4%,1%,3%,0%,-15%,2%
Cc1ccc(/C=C2\SC(N3CCCCC3)=NC2=O)cc1,30%,·,?,12%,·,19µM*
C/C(=N\N(C)C)C1=C(O)c2ccccc2C1=O,17%,1%,17%,14%,23%,?
Cc1cc(C)n2nc(C(=O)NCc3ccccc3)cc2n1,-1%,0%,-2%,7%,12%,5%
CNC(=S)SCCOc1ccccc1,2%,·,10%,1%,·,15µM*
COc1ccc(NC(=O)CSCC(=O)N(C)Cc2ccc3c(c2)OCCO3)cc1,-1%,·,-7%,0%,·,-10%
Cc1cc(C)cc(C(=O)NC(CC(N)=O)c2ccc(NC3CCCCC3)c([N+](=O)[O-])c2)c1 (configuration not stated),1%,·,4%,0%,·,1%
COc1cccc(NC(=O)NC2CCCCCCC2)c1,3.5µM*,·,?,?,·,11µM*
NS(=O)(=O)c1ccc(NC(=O)CSc2nc3ccccc3nc2N2CCOCC2)cc1,-5%,·,-1%,1%,·,0%
O=C(Nc1ccc(Br)cc1)Nc1ccccc1F,1.6µM*,-25%,2.8µM*,?,·,4.8µM*
CC(C)(C)C(=O)Nc1ccc2oc(-c3cc(F)c(F)cc3Cl)nc2c1,?,0%,4.5µM*,5.2µM*,25%,2.7µM*
COc1ccc(-c2noc(CSc3nc4ccccc4[nH]3)n2)cc1,·,·,·,·,0%,2%
COc1ccccc1NC(=O)CCCCCN1C(=O)c2cccc([N+](=O)[O-])c2C1=O,1%,·,0%,0%,·,1%
SMILES,NPC1 promoter act,KinaseGlo FLuc,Rab9 promoter act,ELG1 genotoxic,SMN2 splice enh,FLuc counter
O=C(O)c1cccc(NC(=O)c2cc3cc(Br)cc(Br)c3oc2=O)c1,·,·,·,·,-4%,12µM*
Cc1cccn2c(=O)nc(SCC(=O)c3ccc(Cl)cc3)nc12,-3%,·,-6%,?,·,1%
Cc1ccc(NC(=O)N2CCCCCC2)cc1,?,·,?,?,·,15µM*
Cc1cc(C)c2nc(N3CCCC(C(=O)NC4CCCC4)C3)sc2c1 (configuration not stated),30%,·,?,7%[9.26 µM],·,9.5µM*
CN(C)c1ccc(/C=N/NC(=O)CN2CCCCC2)cc1Br,-6%,·,1%,-1%,·,-15%
COC(=O)N(C)c1nc2ccccc2s1,13%,-3%,28%,?,-7%,24µM*
CCCOc1ccc(CNC(=O)c2[nH]c3cc(OC)ccc3c2Sc2ccccc2)cc1,·,·,·,·,·,6%
COc1cc2[nH]c(C(=O)NCC3CCCO3)cc2c(OC)c1OC (configuration not stated),-4%,·,-1%,7%,·,5%
COc1ccccc1NC(=O)Nc1ccc(-n2ccc(C(F)(F)F)n2)cc1,?,·,2.8µM*,-1%,·,11µM*
O=C(Nc1ccccc1C(=O)Nc1ccc(F)cc1)c1ccco1,-3%,·,-5%,-1%,·,?
CCOC(=O)N1CCN(C(=O)c2cc(COc3c(F)cccc3F)on2)CC1,2.2µM*,·,3.2µM*,15µM*,·,8.5µM*
O=[N+]([O-])c1ccc2nc(C(O)C(O)c3nc4ccc([N+](=O)[O-])cc4[nH]3)[nH]c2c1 (configuration not stated),2%,·,-3%,0%,·,-9%
CCC(=O)Nc1cccc(-c2nc3ccccc3c(=O)o2)c1,-4%,-2%,5%,-3%,-10%,?
O=C(c1ccc2c3n(nc2c1)-c1ccc(Cl)cc1CO3)N1CCOCC1,2µM*,·,?,18µM*,·,9.5µM*
CCOc1ccc2nc(N)sc2c1,·,·,·,·,29%,·
